GDH-TPI inh: GDH-TPI coupling enzyme inhibitors, primary screen, artefact control for M. tuberculosis FBA inhibitor project, biochemical, absorbance, full deck; GDH-TPI coupled enzyme counterscreen, NADH absorbance; inhibition, % at 4.8 µM; 360,000 compounds, 1.2% hits; AID 588335, 2011;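 note: 0% = DMSO wells and 100% = wells lacking the enzyme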
MazEF act: activators of E. coli MazEF toxin-antitoxin RNase, primary screen, biochemical, fluorescence, uHTS; Endoribonuclease toxin MazF (Escherichia coli (strain K12)), P0AE70; activation, % at 20 µM; 350,000 compounds, 0.32% hits; FAM/BHQ RNA-DNA oligo cleavage fluorescence, 5 h; in the data active = activation above about 50%
Target sequence (P0AE70 whole entry, looked up): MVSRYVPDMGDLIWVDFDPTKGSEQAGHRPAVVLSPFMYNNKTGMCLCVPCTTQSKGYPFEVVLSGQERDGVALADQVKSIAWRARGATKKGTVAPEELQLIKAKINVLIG
Mtb FBA inh: Mtb FBA enzyme inhibitors, primary screen, biochemical, fluorescence, strain H37Rv | Fructose-bisphosphate aldolase (Mycobacterium tuberculosis (strain ATCC 25618 / H37Rv)), … | purified M. tuberculosis FBA, fluorescence read-out | inhibition, % at 1 µM | 360,000 compounds, 2.3% hits; in the data active = inhibition above about 27%;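 note: 0% = vehicle and 100% = reference inhibitor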
Target sequence (P9WQA3 whole entry, looked up): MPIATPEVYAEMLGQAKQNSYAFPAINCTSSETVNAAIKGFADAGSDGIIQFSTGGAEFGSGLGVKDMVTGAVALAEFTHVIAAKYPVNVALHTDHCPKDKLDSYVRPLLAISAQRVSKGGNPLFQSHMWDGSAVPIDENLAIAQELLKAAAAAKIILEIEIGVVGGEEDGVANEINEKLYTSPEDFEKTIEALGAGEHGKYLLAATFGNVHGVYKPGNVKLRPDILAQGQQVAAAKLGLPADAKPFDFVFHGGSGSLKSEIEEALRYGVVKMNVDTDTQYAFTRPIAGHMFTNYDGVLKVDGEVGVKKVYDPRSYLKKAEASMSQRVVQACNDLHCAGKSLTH
CCHF vOTU inh-1: CCHFV vOTU protease inhibitors, primary screen, biochemical, Pep-AMC substrate, fluorescence; 370,000 compounds, 0.55% hits; AID 651958, 2012; inhibition, % at 11.5 µM; Crimean-Congo hemorrhagic fever virus L polyprotein viral ovarian tumor (vOTU) protease …; note: 0% = vehicle wells with enzyme and 100% = no enzyme wells
Mtb bLac sens: beta-lactam sensitization of Mtb H37Rv, H37Rv | M. tuberculosis H37Rv growth with meropenem, percent inhibition | inhibition, % at 25 µM | 330,000 compounds, 0.27% hits; call rule not given here;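 note: growth measured after seven days incubation then overnight dye step; 0% = bacteria only wells and 100% = bacteria with antibiotic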
CCHF vOTU inh-2: CCHFV vOTU protease inhibitors, confirmation, biochemical, Pep-AMC substrate, fluorescence | 1,900 compounds, 17% hits | AID 686976, 2013 | Recombinant CCHFV vOTU | shares compounds with CCHF vOTU inh-1 | inhibition, % at 11.5 µM
Active calls of the source: *; ? = inconclusive; . = no result shown; ! = not active in a repeat. Hits are enriched below; roughly 4% of the tested compounds scored in any of these assays. Cut-off read from the data, not from the text of the source, unless noted: active = inhibition above about 30%; inactive = the rest.

SMILES	GDH-TPI inh	MazEF act	Mtb FBA inh	CCHF vOTU inh-1	Mtb bLac sens	CCHF vOTU inh-2
O=C(CSc1nc2ccccc2c(=O)[nH]1)c1cccs1	5	0	-1	7	-27	.
COc1ccccc1/C=C/C=N/NC(=O)c1cnccn1	19	8	2	30*	2	-3
O=C(c1ccc(F)cc1F)N(Cc1ccccn1)CC1CCCO1 (stereo not given)	.	.	.	-6	.	.
CC1(C(=O)Nc2ccc(F)cc2F)CCN1C(=O)CCC1CCCC1 (stereo not given)	9	.	1	33*	.	-15
CCC(C)n1c(NC(=O)c2ccccc2)c(C#N)c2nc3ccccc3nc21 (stereo not given)	16	4	18	94*	96	68*
Nn1c(SCC(=O)Nc2ccc(C(=O)O)cc2)nnc1-c1ccco1	.	.	.	-4	.	.
COc1ccccc1CNC(=O)C1CCC(CNc2c(N3CCC(C)CC3)c(=O)c2=O)CC1 (stereo not given)	-4	3	1	31*	-1	-6
COc1cc(C)ccc1Oc1nc(-c2ccccc2O)nc2ccccc12	3	-6	1	32*	-3	-1
CC(=O)NCC(=O)OC(C)C(=O)Nc1ccc(C(C)=O)cc1 (stereo not given)	6	2	1	38*	5	-20
CCOc1ccc(NC(=O)CNS(=O)(=O)c2c(C)cc(C)cc2C)cc1	1	5	-1	43*	-4	-16
CC(=O)N1CCc2cc(S(=O)(=O)NCCC(=O)NCc3ccc(Cl)cc3)ccc21	.	.	.	3	.	.
Cc1cc(=O)oc2cc(OC(C)C(=O)N3CCOCC3)c(Cl)cc12 (stereo not given)	28	5	24	-8	.	.
C=CCOc1c2ccc(C(=O)NC3CCCc4ccccc43)cc2nn1C (stereo not given)	5	6	15	-29	-3	.
CC(=O)NCC(=O)OCC(=O)Nc1ccc(C(C)=O)cc1	3	-9	-3	2	5	.
CN(c1ccccc1)c1nc(N)c(C#N)c(CC#N)c1C#N	24	4	1	-10	-7	.
Cc1ccc([C@H]2C(C(=O)O)=CC[C@@H](c3ccc(Cl)cc3)N2S(=O)(=O)c2ccc(C)cc2)cc1	4	-3	7	33*	-15	0
CCCCCN1CCCCC(NC(=O)CSc2ccccc2)C1=O (stereo not given)	.	.	.	-5	.	.
COc1cc(-n2c(C)nc3cc(C(=O)N4CCCCC4)ccc32)cc(OC)c1OC	.	.	.	-2	.	.
CCOC(=O)[C@@]12CCC3=C1N(CCC3)C(=O)[C@H](CC(=O)NCc1ccc(OC)c(OC)c1)C2	.	.	.	4	.	.
CCn1c(=O)c(C(=O)CN(C)CC(=O)Nc2cccc(F)c2)c(N)n(Cc2ccccc2)c1=O	-8	-1	1	30*	6	-16
CCCCCCCCN1C(=O)[C@@H](CC(=O)NCCCOC)C[C@@]2(C(=O)OC)C1=C[C@H](C(C)(C)C)O[C@@H]2C	.	.	.	36*	.	12
O=C(NC(=S)Nc1ccc(S(=O)(=O)Nc2nccs2)cc1)c1ccc(F)c(F)c1	9	-7	-4	42*	2	-11
COc1ccc(Cc2nccc3cc(OC)c(OC)cc23)cc1OC	6	-8	4	92*	5	40*
c1cc2c3c(cccc3c1)NC1(CCCCC1)N2	13	11	-2	30*	2	17
CN1CC[C@@]2(C)c3cc(O)ccc3N(C)[C@@H]12	4	7	-5	40*!	.	28
SMILES	GDH-TPI inh	MazEF act	Mtb FBA inh	CCHF vOTU inh-1	Mtb bLac sens	CCHF vOTU inh-2
COc1ccc(N)c2c1C(=O)c1ccccc1C2=O	12	3	-2	-8	-8	.
O=c1oc2cc(O)c(Cl)cc2c2ccccc12	18	8	5	30*	65	-7
O=C(NCCCO)c1ccc2nc(-c3ccco3)c(-c3ccco3)nc2c1	13	-14	-2	40*	.	55*
COc1cc(/C=C2/C(=O)N(c3ccc([N+](=O)[O-])cc3)N=C2N2CCOCC2)ccc1O	39*	-12	-7	115*	76	8
Cn1c(=O)c2c(ncn2CC(=O)OCC(=O)c2ccc(Br)cc2)n(C)c1=O	-1	5	-3	32*	.	-6
Cc1cccn2c(=O)c3cc(S(=O)(=O)c4ccccc4)c(=N)n(Cc4cccnc4)c3nc12	11	-12	4	-12	-5	.
O=C(COC(=O)/C=C/c1ccccc1[N+](=O)[O-])NCC(F)(F)F	4	4	2	4	-8	.
COc1ccc(/C=N/N=C2/NC(=O)C(CC(=O)O)S2)cc1OCc1ccc(Cl)cc1 (stereo not given)	57*	0	-4	31*	3	-1
Cc1ccc(S(=O)(=O)Nc2ccc3cc([N+](=O)[O-])ccc3c2[N+](=O)[O-])cc1	4	3	-6	31*	.	23
CCOC(=O)c1c(NC(=O)Cn2nnc3ccccc32)sc2c1CCC(C)C2 (stereo not given)	4	9	-1	8	-10	.
C=CCn1c(SCC(=O)C(C)(C)C)nnc1-c1ccc(Cl)cc1	.	.	.	3	.	.
CCCCN(C(=O)c1ccc2c(c1)OCO2)c1ccccc1	0	13	-1	10	0	.
Cc1ccc([C@H]2C(C(=O)O)=CC[C@@H](c3cccc(Cl)c3)N2S(=O)(=O)c2ccc(C)cc2)cc1	-2	-10	-1	7	.	.
COc1ccc(CNC(=O)c2cc3ccccc3oc2=O)cc1	15	-8	3	-1	36	.
O=C(CNC(=O)Cc1ccccc1)NCC(=O)OCC(=O)c1cccc2ccccc12	-2	0	-1	31*	-13	-16
C=Cc1cnc([N+](=O)[O-])n1C	13	4	-4	30*	.	-18
Cc1occc1-c1nnc(SCC(=O)Nc2ccccn2)n1-c1ccccc1	.	.	.	-3	.	.
O=C(/C=C\Nc1ccccc1Br)c1ccc2c(c1)OCO2	9	-1	-1	32*	-3	-6
Cc1ccc(S(=O)(=O)N2CCN(C(=O)CN3C(=O)NC4(CCCC4)C3=O)CC2)c(C)c1	-4	8	0	7	-1	.
CC(C)Cn1c(N)c(C(=O)COC(=O)c2c(O)c(Cl)cc(Cl)c2Cl)c(=O)n(C)c1=O	-2	0	5	41*	0	-5
C[n+]1c2cc(N)ccc2cc2ccc(N)cc21	5	.	-28	88*	.	54*

Bioassay records: PubChem, several laboratories
